Consider 48 molecules from PubChem BioAssay AID2685 (National Center for Advancing Translational Sciences (NCATS), 2010).

Structures are written as SMILES. Out of some 320,000 compounds screened, about 2,100 (0.66%) were called active. Inconclusive results (about 53%) are left out. The call rests on the fitted dose curve; in most records, active means well fitted inhibition curve with a large enough effect in the signal ratio, with a control signal flat (not every such curve was filed as active); inconclusive means small, poorly fitted or top-dose-only effect, or effect the other way, or a change in a side signal; inactive means flat fitted curve, though single readings scatter; the % refers to the signal ratio. The entries come from a sample that favours actives as a whole.
Potency means the concentration at half of the fitted maximal effect.

A short description of the assay: qHTS Assay for Lipid Storage Modulators in Drosophila S3 Cells.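 On cell number change: cells counted by Cell Tracker Red CMTPX staining in the red channel.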 On lipid storage change, negative = inhibition: on the % scale 0 is the no-effect control and ±100 the full control effect. Particulars: BODIPY lipid droplet fluorescence, 18-24 h, cells fed with added oleic acid; cell number change: measured here: cell count max response; series mostly up to 46.1 µM; lipid storage change, negative = inhibition: at the top concentration. In short, it runs like this: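 Drosophila S3 cells loaded with oleic acid (400 uM, as added) and compounds at several concentrations; lipid droplets imaged by 488-nm laser-scanning cytometry, 500–530 nm intensity and object ratio to cell channel. Percent activity normalized to 20 uM Triacsin C.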
Consider `COc1ccc(CC(=O)Nc2ccccc2C(=O)NCCc2ccccc2)cc1`, for which the outcome was inactive and the cell number change was 7.51%.

As for `CCN(Cc1ccccc1)C(=O)COC(=O)c1cnc(C)cn1`, the call was inactive.

Regarding `O=C(CN1CCN(c2ccc(O)cc2)CC1)Nc1cc(S(=O)(=O)N2CCCC2)ccc1Cl`, the “lipid storage change, negative = inhibition” value was 4.5% (inactive) and the cell number change is -1.92%.

On to `Cc1cc(C(=O)NC2CCC(C)CC2)c(C)o1` (stereo not drawn), for which the “lipid storage change, negative = inhibition” value is -14.9% (inactive) and the cell number change was found to be -8.31%.

Regarding `CC(=O)Nc1ccc(C(=O)NNC(=O)c2ccc(Cl)cc2)cc1`, the call was inactive.

As for `COc1ccc(-n2cccc2/C=C2\C(=N)N3N=C(c4ccco4)SC3=NC2=O)cc1`, the “lipid storage change, negative = inhibition” value is -14.1% (inactive) and the cell number change worked out at -5.47%.

With `C/C=C/c1ccc(OCCn2nnc3ccccc32)c(OC)c1`, the “lipid storage change, negative = inhibition” value was -26% (inactive) and the cell number change was found to be 1.4%.

In the case of `CCOc1ccccc1OCCn1ncc2ccc(OC)c(OC)c2c1=O`, the molecule was classed as inactive and the cell number change was 16.5%.

Regarding `C1=CC2CC1CC2CN1CCN(Cc2ccccc2)CC1` (stereo not drawn), the molecule was called inactive.

As to `CCCCC1C2C(=O)N(c3ccccc3)C(=O)C2ON1c1ccccc1` (stereo not drawn), the “lipid storage change, negative = inhibition” value is 14.1% (inactive) and the cell number change is -1.39%.

In the case of `Cc1ccccc1Nc1nccc(N(C)C)c1C#N`, the “lipid storage change, negative = inhibition” value is -15.1% (inactive) and the cell number change was -17.6%.

Turning to `COc1ccc(NS(=O)(=O)c2ccc3oc(=S)[nH]c3c2)cc1`, the molecule was classed as inactive and the cell number change was found to be 5.85%.

For the molecule `O=C(NNC(=O)c1ccc(Br)s1)NC1CCCCC1`, the “lipid storage change, negative = inhibition” value is 2.2% (inactive) and the cell number change was 8.62%.

As for `Cc1ccc(C2=NNC(C(O)C(O)C(O)C(O)CO)S2)cc1` (stereo not drawn), the Potency was 23.1 µM (active) and the cell number change was -6.96%.

Turning to `O=C(Nc1ccc(F)cc1)C(c1ccccc1)N1CCN(C(=O)c2ccco2)CC1` (stereo not drawn), the result was inactive.

`COc1ccc(CNC(=O)Cc2cccs2)cc1OC`: the “lipid storage change, negative = inhibition” value is 5.76% (inactive) and the cell number change is 15.3%.

For `CCCOc1ccc(C(=O)O/N=C(\CC)c2ccc(C)cc2)cc1`, the “lipid storage change, negative = inhibition” value was 17.6% (inactive) and the cell number change was 8.23%.

Take `O=C(CN1C(=O)C(=O)N(C2CCCC2)C1=O)NCCc1ccc(Cl)cc1Cl`: the Potency is 4.11 µM (active) and the cell number change is -0.378%.

Take `CCOC(=O)COc1ccc(S(=O)(=O)N2CCN(C(=O)OCC)CC2)cc1`: the “lipid storage change, negative = inhibition” value was 15% (inactive) and the cell number change was -5.47%.

For `CC12CN3CCN(CC(C3)C1(O)CN1CCCCC1)C2` (stereo not drawn), the “lipid storage change, negative = inhibition” value is -5.91% (inactive) and the cell number change is -4.02%.

`CN(C(=O)CSc1nnc(-c2ccccc2)n1C)C1CCS(=O)(=O)C1` (stereo not drawn): the “lipid storage change, negative = inhibition” value was 14.6% (inactive).

Turning to `CCCCn1c(CN2CCN(c3ccc(F)cc3)CC2)nc2c1c(=O)n(C)c(=O)n2C`, the “lipid storage change, negative = inhibition” value is 5.72% (inactive) and the cell number change came out at 2.55%.

Take `N#Cc1cc2c(nc1Cl)CCC2`: the “lipid storage change, negative = inhibition” value is 16.3% (inactive) and the cell number change is 0.397%.

For `CCc1ccc(C(=O)NNC(=O)c2ccc(OCC(=O)N3CCOCC3)c(OC)c2)cc1`, the “lipid storage change, negative = inhibition” value is -4.56% (inactive) and the cell number change is -13.6%.

As for `O=C(Nc1ccc(S(=O)(=O)N2CCCCC2)cc1)C1CC1`, the “lipid storage change, negative = inhibition” value is 11.8% (inactive) and the cell number change was 19.3%.

`O=C1/C(=C/c2ccco2)CCC1C1CCCC1` (stereo not drawn): the “lipid storage change, negative = inhibition” value is 0.768% (inactive) and the cell number change worked out at -18.8%.

As to `CCCOc1ccc(Br)cc1CSC(=N)N`, the Potency was 18.4 µM (active) and the cell number change is -27.5%.

For the molecule `COc1ccccc1CNC(=O)CCCc1nnc2n(C)c(=O)c3sccc3n12`, the Potency was 1.3 µM (active) and the cell number change is 11.8%.

With `Cc1cc2c(cc1S(=O)(=O)N(C)c1ccccc1)NC(=O)CO2`, the outcome was inactive and the cell number change came out at -11.6%.

On to `COc1ccc(N2C(=O)CSC2c2ccccc2)cc1` (stereo not drawn), for which the “lipid storage change, negative = inhibition” value is 3.7% (inactive) and the cell number change came out at 14.6%.

Turning to `Cc1ccccc1-n1ncc2c1CC(C)(C)CC2NC(=O)CSc1ccncc1` (stereo not drawn), the Potency was 0.461 µM (active) and the cell number change was -2.05%.

Regarding `CNC(=S)Nc1ccccc1-c1ccccc1`, the “lipid storage change, negative = inhibition” value is -7.51% (inactive) and the cell number change stood at 1.9%.

`COc1ccccc1NC(=O)CCc1nnc2ccc(N3CCC4(CC3)OCCO4)nn12`: the Potency was 2.06 µM (active) and the cell number change was -20.4%.

`Nc1nonc1-n1nnc(C(=O)N/N=C/c2ccc(OCc3ccccc3)cc2)c1CN1CCCCC1`: the call was inactive.

As for `Cc1nc([N+](=O)[O-])cn1-c1ccc(N)cc1`, the “lipid storage change, negative = inhibition” value was -3.85% (inactive) and the cell number change was determined as -2.93%.

With `O=C(N/N=C/c1ccc(O)cc1)c1csc2c1CCCC2`, the “lipid storage change, negative = inhibition” value is -8.69% (inactive).

As to `COc1ccccc1C(=O)NCCn1cc(SCC(=O)NCC2CCCO2)c2ccccc21` (stereo not drawn), the Potency is 18.4 µM (active) and the cell number change was -16.8%.

With `CCOC(=O)N1CCN(C(=O)C2CCN(c3nnc(-n4cccc4)s3)CC2)CC1`, the “lipid storage change, negative = inhibition” value was -7.26% (inactive) and the cell number change turned out to be 29.4%.

For the molecule `c1ccc(CN(Cc2ccco2)C(c2ccncc2)c2nnnn2C2CCCC2)cc1` (stereo not drawn), the outcome was inactive.

For `O=C(CS(=O)(=O)c1ccccc1)Nc1nnc(-c2cccs2)o1`, the call was inactive and the cell number change came out at 3.1%.

Take `COC(C(=O)Nc1ccnn1C1CCN(Cc2nccs2)CC1)c1ccccc1` (stereo not drawn): the Potency was 18.4 µM (active) and the cell number change was -27.2%.

Take `CC(=O)Nc1cc(NC(C)=O)cc(C(=O)OCC(=O)N2CC(C)OC(C)C2)c1` (stereo not drawn): the Potency is 25.9 µM (active) and the cell number change is -18.5%.

Regarding `CC(=C/c1ccccc1)/C=N/NC(=O)c1ccccn1`, the molecule was classed as inactive and the cell number change came out at 10.8%.

In the case of `CNC(=O)/C(C#N)=C\c1ccc(CNS(=O)(=O)c2ccc(Cl)cc2)o1`, the “lipid storage change, negative = inhibition” value was -15.4% (inactive) and the cell number change was -11.3%.

In the case of `CCOC(=O)c1c[nH]c2c(C)cc(C)cc2c1=O`, the “lipid storage change, negative = inhibition” value is -5.71% (inactive) and the cell number change came to -13.9%.

Turning to `Cc1ccc(-c2noc(C3CCCN(C(=O)c4ccccc4Br)C3)n2)cc1` (stereo not drawn), the Potency is 18.4 µM (active) and the cell number change amounted to -26.6%.

`CCN1C(=O)[C@@H]2[C@@H](c3ccc(-c4ccc5c(c4)OCO5)c(OC)c3)N3CCC[C@@]3(C(=O)OC)[C@@H]2C1=O`: the molecule was classed as inactive and the cell number change is -1.65%.

Take `OCCC1CN(Cc2ccncc2)CCN1C1CCCC1` (stereo not drawn): the outcome was inactive and the cell number change was found to be -1.79%.
